# ± gives the standard deviation of the averaged measurements. In all, about 25,000 sequences were measured (“ln(normalized median fluorescence intensity)”: median about 8.9, highest 2% from about 10 on). For the sample, the highest values were picked, then their nearest neighbours and some sequences at random.
# System: PfAP2-LT AP2 domain (GST-tagged)
# Test: gcPBM binding intensity (ln(normalized median fluorescence intensity)); higher = stronger DNA binding
# Method in brief: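 Binding intensity is defined as the maximum Masliner-normalised natural-log median intensity across replicate spots for either probe orientation. It was measured on an Agilent 4 × 180k array of primer-extended double-stranded 36-bp intergenic genomic probes and negative controls, to which GST-tagged P. falciparum DNA-binding domains made in E. coli were applied for 1 h in 1× PBS with 1% milk, 0.2 mg/ml BSA, 0.5% salmon testes DNA and 0.03% Triton X-100. Detection was by Alexa488 anti-GST antibody and scanning at 488 nm.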
row,Sequence,gcPBM binding intensity (ln)
1,AGTTTGTCAATCAACACACACCTATTTATTATAGAT [CACACA_site7777],9.1 ± 0.37
2,TATATTATTTTATATTGTACATACCAAATATTATAT [XGTACX_site1693],8.68 ± 0.41
3,AAAAAAAAAAAAAACACACACATACAGACAAAAATG [CACACA_site83],9.7 ± 0.45
4,TATACATACCCACCCACACACAAAAAAAAAAAAAAA [CACACA_site4632],9.76 ± 0.3
5,TAAATACTAATATGTACACACATATAGATATAGATT [CACACA_site7247],8.96 ± 0.38
6,TTTTGAAGCTTTAAAACATATATATATATATATATA [CACACA_negctrl_site184],9.75 ± 0.41
7,TAAATAAATACATACACACACATACAGATATATATA [CACACA_site5690],9.62 ± 0.26
8,ATACAAAAGGGGAATACACACACATATATATATATA [CACACA_site8694],10.12 ± 0.021
9,TATGATTTTTATATATGTACGTATGGTGTTTTACAA [XGTACX_site6100],8.76 ± 0.41
10,TGTTTGAATATAATCACACATTTATATAAAAAGTTA [CACACA_site5237],8.39 ± 0.32
11,AATAAATAAGCACATACACACATACATACATACATA [CACACA_site6075],9.54 ± 0.26
12,AACACAAGAACAGAACGTACACACACATATATATAT [XGTACX_site7347],9.84 ± 0.13
13,AGTATACATATATATACACACATATATATATATATA [CACACA_site300],9.83 ± 0.34
14,AAAAAAAAAAAACATACACACAAATAAATACATACA [CACACA_site6073],9.23 ± 0.36
15,AATAGAATAATCCTTACACACACACGCGCACGAATA [CACACA_site6365],9.78 ± 0.31
16,TTTTTATCTTTGCTGTGTACATAAATAAAAATAACT [XGTACX_site7625],8.47 ± 0.42
17,TTATATTCTTTTCTCTTTCTACTTTTTTTTTTTTTT [XGTACX_negctrl_site317],8.45 ± 0.69
18,ATTATTTTATTATAGTGTACTTTTTTAATCAAAGGA [XGTACX_site8921],8.44 ± 0.4
19,AAAACACAAAAAAAATGTACACATATATATATATAT [XGTACX_site8509],9.84 ± 0.12
20,AAAAAAAAAATACATACACACACACCCACCCATATA [CACACA_site9187],10.18 ± 0.021
21,CACATACAGATATATACACACAAATATAAATACACA [CACACA_site6512],9.52 ± 0.4
22,TAAATTATAATAAATACACACAAATTATAATTCTAT [CACACA_site3942],8.79 ± 0.37

row,Sequence,gcPBM binding intensity (ln)
1,CGCATACACAGACACACACACACATATAAATATGTA [CACACA_site6444],9.98 ± 0.47
2,GAATAATCCAAACACACACACACACCCGAATAAATA [CACACA_site482],10.3 ± 0.45
3,CAAAGACACAAACACACACACACATACATACATACA [CACACA_site453],10.3 ± 0.42
4,GATAAATTAAAACACACACACATATATATATATATA [CACACA_site3962],9.99 ± 0.042
5,AACACCCAAAAACACACACACATACATACATACATA [CACACA_site4411],9.8 ± 0.23
6,TACACGCATAAACACACACACACACCCATATATATA [CACACA_site8114],10.24 ± 0.05
7,AAATTTGGCAAACACACACACACACCCACAGAGACA [CACACA_site4490],10.2 ± 0.13
8,ATGAATAAAAAAGGTGGTACATATATATATATATAT [XGTACX_site7893],9.82 ± 0.11
9,TACACAAGAAAATTCACACACACACCCATATATATA [CACACA_site3879],10.12 ± 0.092
10,TATTAATTTATATCAACACACAAAATCAATATACTT [CACACA_site1757],8.7 ± 0.42
11,TACACAAGAAAATTCACACACACACCGATATATATA [CACACA_site6008],9.87 ± 0.16
12,AAAAAACAGACATACACACACACACCCATATATATA [CACACA_site3392],10.4 ± 0.21
13,CTAAAATACGGACACACACACACATATATATATATA [CACACA_site6138],10.3 ± 0.11
14,ATTATATATATATATACACACACATATATATATATA [CACACA_site8373],9.47 ± 0.25
15,TATACGCAGAAACACACACACATACACCCACATACA [CACACA_site1723],10 ± 0.26
16,TATATATATATATTATGTACTCATTTATTATCTTTT [XGTACX_site8051],9.04 ± 0.43
17,TTATATATATTTAAAAAAATAACATAAATAAATAAA [CACACA_negctrl_site347],8.29 ± 0.52
18,AGAAGCATACATCAAGCACACACACCCACACCCACA [CACACA_site8014],10 ± 0.37
19,TTCGTCTTTTTTCTCACACACCCTTTTTATTAAAAG [CACACA_site7225],9.05 ± 0.6
20,AAAAAAAAAAAAAACACACACACACCCAAATATATA [CACACA_site1169],10.2 ± 0.44
21,AAAAAAATTAAACACACACACACATATATATATATA [CACACA_site4718],10.1 ± 0.27
22,ATTTATATATTGCCCACACACATGTGATTATTTATA [CACACA_site1714],9.28 ± 0.46

row,Sequence,gcPBM binding intensity (ln)
1,GTATAATTTTCGTATTCACACAAGAATATACTACAT [CACACA_site4877],8.91 ± 0.45
2,TTTTCCCTCTTATTCACACAAAAAAAATAAAATAAA [CACACA_site4656],8.2 ± 0.42
3,TTGAAATATACGTAAGTAAATTTCATTTGGTTGTGT [XGTACX_negctrl_site600],8.77 ± 0.47
4,TGAACACATACATACACACACACAAAAAAAAAAAAA [CACACA_site392],9.76 ± 0.4
5,AACAAAAATGAAAAAACACACATAACATATATAAAT [CACACA_site740],9.27 ± 0.41
6,AAAAAAAAAAAACACACACACACACCCAAATATATA [CACACA_site150],10.22 ± 0.028
7,TATATACGCATTTTTATACACACTTGTTTTATAAAA [CACACA_site727],8.79 ± 0.35
8,TAATTTTTTAGACACACACACATATAAATATAAATA [CACACA_site6195],9.37 ± 0.34
9,AAAAAAAAAAATACTCGTACATAAACCTATACATTT [XGTACX_site6494],8.83 ± 0.45
10,TTTTTTAAGTAATGAAATGATTTTCTTATAGAATAA [GTGCAC_negctrl_site395],7.96 ± 0.36
11,AAAGAAAGAAAGAATACACACACACCGATATATATA [CACACA_site9246],9.77 ± 0.31
12,TATACAGACAGACACACACACATATATATATATATA [CACACA_site1734],10.3 ± 0.13
13,ATAAAAAGGAAACACACACACACACCCATATATATA [CACACA_site904],10.41 ± 0.042
14,AGAAAAAAAAAACACACACACACACCCTCAATATAA [CACACA_site39],10.1 ± 0.11
15,AAATGCGCCATGTGTACACATATATATATATATATA [CACACA_site4649],10.1 ± 0.18
16,TTTAACGTTGAATATACACACATATATATATATATA [CACACA_site3698],9.55 ± 0.042
17,ATATATATATATATATGTACACACATCAATCATATT [XGTACX_site4005],9.96 ± 0.33
18,CATATATAGATATATACACACATACATACATACATA [CACACA_site7748],9.3 ± 0.27
19,CCTGAACACATACATACACACACACTAATAAAAAAA [CACACA_site8023],9.69 ± 0.46
20,TTTATATAAATCAAATGTACATATTCCAAATATATA [XGTACX_site8515],8.45 ± 0.34
21,ATTTATATATATGTATGTACGTATGTGTGTATATGT [XGTACX_site7587],9.36 ± 0.35
22,TATATATATATATATACACACACACCCACCAAAGCG [CACACA_site7904],10.02 ± 0.021

row,Sequence,gcPBM binding intensity (ln)
1,TACAGACAGAAATGCACACACATATATATATATATA [CACACA_site2283],10.2
2,TATATATATATATAAACACACATAAATATAAATATA [CACACA_site1121],9.01 ± 0.32
3,GGAAAAAATATATGCACACCCCCCAAAAAAAAAAAA [CACACA_site2222],10.5 ± 0.13
4,TTTAAAAAAAGCAGTACATGCAAAATAATAACAAGC [TGCATGCA_site392],9.2 ± 0.48
5,CATACAGACATACATACACACATACATACAGACATA [CACACA_site6996],9.56 ± 0.35
6,TTAAAAAAATATAATACACACCAAAAATATGCACAT [CACACA_site5209],9.03 ± 0.38
7,TAATAAATAAATGACACACACACACCCAAAAAAAAA [CACACA_site2623],10.1 ± 0.41
8,TTTATAAACAAATGAACACACAAACATATTTATATA [CACACA_site7478],8.86 ± 0.42
9,TACAATCTTTCATTATGTACTTAACATTTTTTCTGT [XGTACX_site8752],8.85 ± 0.52
10,AGACAGCGCACAAACACACAAACACCCACCCACATA [CACACA_site451],10.1 ± 0.16
11,CCTTTTTTATTTACAACACACGTAAAGGTTCAAATA [CACACA_site1741],8.68 ± 0.42
12,ACAAAAGGGGAATACACACACATATATATATATATA [CACACA_site2215],10.33 ± 0.071
13,CCTAAATAAATGGACACACACATATATATATATATA [CACACA_site1439],9.85 ± 0.29
14,AAAAAAAAAAAAAAAGCACACATCATATTTTAATTC [CACACA_site9109],8.87 ± 0.28
15,ATCATAATTTATTATACACACAATACGTGACCTATT [CACACA_site6977],9.24 ± 0.47
16,AAACATAAGAGACACACACACATATATAAATAAATA [CACACA_site7674],9.79 ± 0.38
17,AAAAAAAAAAGACACACACACAAATACAAATACATA [CACACA_site6334],10 ± 0.28
18,ATTATAACACCTCCCCCCCTTTTTTTATGAAGACCA [CACACA_negctrl_site1043],10.1 ± 0.4
19,AAAAAAACATAAAATACACACAACCTTAAGAATGTA [CACACA_site3293],9.12 ± 0.38
20,TATGAAAAAAAAAAAAAAAAAAAAAAAAAAAAAAAA [XGTACX_negctrl_site587],8.02 ± 0.15
21,TATTTATTAAAACACACACACACACCCACAAAATAA [CACACA_site241],10.04 ± 0.099
22,TAAATTTATGGACACACACACATATATATATATATA [CACACA_site4620],9.955 ± 0.021
